High-throughput results from PubChem.
Rows were chosen to be rich in hits. Some 14% of all compounds tested hit in one or more screens of this group.
Pf growth 96h = P. falciparum growth inhibition at 96 hours; AID 504834; hit rate 6.9% among 320,000; P. falciparum luciferase reporter growth, 96 h; Potency, µM (highest dose often 28.7 µM), for the others: top-dose activity change, negative = inhibition, usual class: inhibitors; note: potency is the fitted concentration of half-maximal effect
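Delayed-death screen, second-generation endpoint: infected erythrocytes, 2% hematocrit, 0.05% parasitemia final; 96 hours at 37 C, 5% CO2; luciferase detection reagent; luminescence decrease equals reduced growth.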
HCMV antiviral = human cytomegalovirus inhibition; HFF cells, HCMV-luciferase reporter, 72 h; stronger effect = lower value; activity change, negative = inhibition, % at 57.5 µM; hit rate 4.5% among 410,000; in the data active = activity change below about -60%; inconclusive = no clear call, values can overlap the other calls; inactive = above about -39%
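Two compound doses tested in HFFs infected with HCMV-luciferase, MOI 1 PFU/cell, 72 h at 37C. Lysate luminescence read with OneGlo; data normalized against buffer-only and 10uM Salinomycin inhibitor controls.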
Pf growth 48h = inhibits P. falciparum growth in the first generation, 48 h | P. falciparum luciferase growth in erythrocytes, 48 h | Potency, µM (series often up to 28.7 µM), for the others: top-dose activity change, negative = inhibition, hits mostly inhibitors | hit rate 5.9% among 310,000 | AID 504832; note: potency is the fitted concentration of half-maximal effect
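Here the parasites carry a stable luciferase gene and grow inside erythrocytes in Albumax-based RPMI medium with compound for one erythrocytic cycle. Activity is scored as loss of luminescent signal.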
FBPA Giardia inh = Giardia lamblia aldolase inhibition. purified Giardia FBPA. Potency, µM (titrated, usually from 59.6 µM), without a hit: at the highest dose activity, negative = inhibition, usual class: inhibitors. hit rate 0.71% among 290,000; note: potency is the fitted concentration of half-maximal effect; nearly all actives have a fitted effect of over 55% in size
Target sequence (A8B2U2 whole entry, looked up): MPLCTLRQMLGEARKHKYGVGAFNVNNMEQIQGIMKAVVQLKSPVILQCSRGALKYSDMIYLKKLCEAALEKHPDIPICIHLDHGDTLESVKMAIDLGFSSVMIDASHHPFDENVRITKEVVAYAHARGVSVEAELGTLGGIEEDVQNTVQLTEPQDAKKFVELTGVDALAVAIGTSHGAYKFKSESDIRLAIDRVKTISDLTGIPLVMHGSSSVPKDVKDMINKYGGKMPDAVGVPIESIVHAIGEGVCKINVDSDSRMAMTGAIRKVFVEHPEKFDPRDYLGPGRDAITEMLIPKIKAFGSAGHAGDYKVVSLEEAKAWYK
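40 nM FBPA preincubated 10 min at RT with compound (up to 57.5 uM final), then substrate plus GAPDH/TPI/NAD/arsenate coupling and diaphorase/resazurin added. Fluorescence read after 20 min at RT, 525/598 nm.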
Sm TGR block = inhibitors of Schistosoma mansoni thioredoxin glutathione reductase. hit rate 3% among 360,000. Potency, µM (highest dose often 114 µM), for inactives: at the top dose activity change, negative = inhibition, usual class: inhibitors. Q962Y6. purified TGR, DTNB reduction, TNB absorbance 405 nm. AID 485364; note: potency is the fitted concentration of half-maximal effect; nearly all actives have a fitted effect of over 60% in size
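TGR 20 nM + NADPH 100 uM (dispensed conc.), cpd preinc 15 min RT; start with NADPH (500 uM addition) then DTNB (15 mM addition). Kinetic TNB absorbance, 405 nm filter. Four-parameter Hill fit across titration.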
* = called active by the depositor; ? = inconclusive; . = not tested or not shown. Unless noted, calls come from the whole dose curve; as a rule, active = well fitted curve in the direction sought with a large enough effect; inconclusive = small, poorly fitted or top-dose-only effect, or another doubt; inactive = no such curve, though single readings can be large; an effect the other way counts as inactive or inconclusive. % is set by controls: 0 for no effect and ±100 for the full control effect.

SMILES	Pf growth 96h	HCMV antiviral	Pf growth 48h	FBPA Giardia inh	Sm TGR block
CC1CCC(NC(=O)c2cc3ccccc3cc2O)CC1 (centres undefined)	?	9.4	?	.	5.9%
N#CCCN(C(=O)COC(=O)c1cc(=O)c2ccccc2o1)c1ccccc1	?	-23.1	-20.4%	.	1.7%
CC(C)CCN1CCN(Cc2nc(-c3ccc(F)cc3)cs2)CC1CCO (centres undefined)	11.7µM*	2.0	?	0.1%	10.0%
CC(OC(=O)c1cccc(S(=O)(=O)N2CCCC2)c1)C(=O)c1ccccc1 (centres undefined)	30.8%	19.0	17.9%	.	0.0%
Cc1nc2c(ccc3nc(NC(=O)c4ccc5c(c4)OCCO5)sc32)s1	?	-82.5*	80.7%	-9.6%	-29.8%
c1ncc(CCCC2CCNCC2)[nH]1	.	.	.	-19.4%	.
CCOC(=O)[C@]12Cc3cc(OC)ccc3[C@H]1N(C)C(=O)c1cc(OC)ccc12	.	-106.0*	.	.	.
COc1ccc2ncc(S(=O)(=O)c3ccccc3)c(N3CCC4(CC3)OCCO4)c2c1	?	-35.4	8.28µM*	1.7%	-0.2%
O=C(NCc1ccco1)c1cc2c(s1)CSC2	?	.	0.1%	-10.9%	17.8µM*
O=C(NCC1CCCCC1)c1cc2ccccc2cc1O	1.65µM*	-75.0*	1.31µM*	.	1.2%
Cc1ccc(N(Cc2ccccc2)C(=O)c2ccc(S(=O)(=O)N3CCOCC3)cc2)cc1	?	?	13.1µM*	.	-7.7%
Cc1ccc(S(=O)(=O)n2c(N)nc3cc(C)c(C)cc32)cc1	.	3.2	.	.	.
Clc1ccccc1-c1cc(NCc2cccnc2)ncn1	.	.	.	1.5%	.
COC(=O)C1=C(C)OC(N)=C(C#N)C12C(=O)Nc1ccccc12 (centres undefined)	3.2%	23.0	32.6%	-0.6%	7.6%
CCCN1CCc2c(sc(NC(=O)c3ccc(S(=O)(=O)N(C)c4ccccc4)cc3)c2C(=O)NC)C1	2.62µM*	-15.4	3.29µM*	-14.4%	2.6%
